Compound activity as filed in PubChem.
Hits are enriched below; roughly 3.2% of the tested compounds scored in any of these assays.
EBV LMP1 NFkB: EBV LMP1-driven NF-kappaB luciferase reporter inhibitors, primary screen, cell-based, luminescence, single point. LMP1-induced NF-kappaB luciferase reporter cells. inhibition, % at 12.5 µM. actives 0.69% (n = 350,000); in the data active means inhibition above about 41%;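 further: 0% = neutral control wells and 100% = reference inhibitor control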
PAX8 inh HTS: inhibitors of PAX8-driven TPO luciferase reporter, primary screen, RMG-I cells, single concentration; actives 1.2% (n = 360,000); inhibition, % at 12.6 µM; SteadyGlo, 24 h;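 active means mean replicate inhibition at least 60% with every replicate also reaching 60%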;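 further: luciferase light reporting Pax8 driven TPO promoter activity; plate controls were median of neutral control wells for no effect and mitoxantrone controls for full effect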
TROY signal inh: inhibitors of TROY-driven NF-kB signaling, primary screen, Q293 LMP1-TROYcd cells, NF-kB luciferase, uHTS. actives 0.98% (n = 360,000). Q293 LMP1-TROYcd NF-kB luciferase reporter, 4 h. inhibition, % at 10 µM;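 active means compounds whose plate-normalised and pattern-corrected inhibition of the luciferase reporter signal at the single screening dose is 50% or more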
EWS-Fli inh: EWS/Fli-driven NR0B1 reporter inhibitors, primary screen, A673 cells, NR0B1 luciferase, luminescence, MLPCN library. viability-normalised. inhibition, % at 12.6 µM. actives 0.67% (n = 350,000). AID 651661, 2012;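 active means mean inhibition of at least 50% after viability correction, with every replicate also passing that limit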;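 further: firefly luciferase signal divided by Alamar Blue viability fluorescence both relative to DMSO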
LGR2 antag: inhibitors of bursicon-induced LGR2 CRE-luciferase signal, primary screen, cell-based, HEK293, CRE-luciferase reporter, bursicon stimulation | bursicon-stimulated, 4 h | inhibition, % at 9.99 µM | actives 0.35% (n = 380,000) | AID 720647, 2013;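 active means drop in luminescence signal, shown as inhibition above about 50% in the replicate tests, limit read from the data, passing the limit was not always enough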;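 further: agonist challenge used bursicon conditioned medium at about half maximal strength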
TWEAK Fn14 block: inhibitors of TWEAK-Fn14 signaling, primary screen, luciferase reporter cells, uHTS; TWEAK-stimulated Fn14 reporter cells, luciferase luminescence, 8 h; inhibition, % at 10 µM; actives 2% (n = 360,000); AID 1159606, 2016; in the data active means inhibition above about 50%
Numbers without * were called inactive; u = inconclusive; x = no result given; ! = not active in a repeat.

SMILES	EBV LMP1 NFkB	PAX8 inh HTS	TROY signal inh	EWS-Fli inh	LGR2 antag	TWEAK Fn14 block
CC1(C)CC(NC(=O)COc2ccc([N+](=O)[O-])cc2)CC(C)(C)N1	-10	7	4	15	19	-22
CNC[C@H]1Oc2cc(C#CC3CCCCC3)ccc2S(=O)(=O)N([C@@H](C)CO)C[C@H]1C	x	23	x	14	-3	x
C[C@H]1CCCCO[C@H](CN(C)Cc2ccc(Cl)c(Cl)c2)[C@@H](C)CN([C@@H](C)CO)C(=O)c2cc(NC(=O)c3ccccc3)ccc2O1	x	67*	x	13	-20	x
CCCNC(=O)[C@@H]1[C@@H](CO)[C@@H]2Cn3c(cccc3=O)[C@@H]2N1C(=O)C1CC1	x	x	x	-1	4	x
C=C(CCC(=O)c1ccccc1)C(=O)c1ccccc1	6	16	-34	13	x	57*
COc1ccc(/C=N/NC(=S)Nc2ccccc2[N+](=O)[O-])cc1O	-10	-25	86*	-14	38	93*
COc1ccc(-n2c(-c3ccc(Br)cc3)c[n+]3c2CCCCC3)cc1	4	84*	22	24	11	9
O=C(N/N=C/c1ccc(OC(F)F)cc1OC(F)F)c1ccc(Br)cc1	2	-7	-8	x	-1	-28
Nc1nc(Nc2ccccc2)nc(NC2CCCCC2)c1[N+](=O)[O-]	-7	12	74*	-4	0	32
C#CCN(C[C@H]1[C@H](OC(=O)Nc2c(C)noc2C)[C@H](OC(=O)Nc2c(C)noc2C)C[C@@H](C(=O)OC)[C@H]1C(=O)OC)S(=O)(=O)c1ccc(C)cc1	-11	97*	-11	11	31	-8
COc1ccc(S(=O)(=O)Nc2ccc3c(c2)C(=O)N([C@H](C)CO)C[C@@H](C)[C@H](CN(C)Cc2ccc(C(F)(F)F)cc2)OCCCC[C@@H](C)O3)cc1	x	22	x	24	18	x
C[C@@H]1CCCCO[C@H](CN(C)CC2CCCCC2)[C@H](C)CN([C@H](C)CO)C(=O)c2cc(NC(=O)Nc3ccc(C(F)(F)F)cc3)ccc2O1	x	9	x	75*	x	x
O=C(OC(c1ccccc1)c1nccc2ccccc12)c1ccccc1 (stereo not drawn)	4	-132	87*	-28	u	98*
CCOC(=O)c1nc(C)nc(Sc2n[nH]c(-c3cc(C(F)(F)F)cc(C(F)(F)F)c3)n2)c1C	-5	23	59*	13	x	-41
CCCCCCCCCCOC(=O)Cn1c(COc2ccccc2OC)[n+](C)c2ccccc21	33	70*	61*	57*	54*	67*
Cc1cccc(C(=O)Nc2cccc(C(=O)N/N=C/c3ccccn3)c2)c1	5	-14	-30	2	-25	-10
COc1ccc(NC(=O)N(C)C[C@@H]2OCCCC[C@@H](C)Oc3ccc(NC(=O)c4ccccc4)cc3C(=O)N([C@H](C)CO)C[C@H]2C)cc1	x	-16	x	-9	-7	x
O=C(Cc1ccccn1)NCC[C@H]1CC[C@H](NC(=O)Nc2ccccc2)[C@@H](CO)O1	x	18	x	-2	24	x
CC(C)c1nnc(NC(=O)c2ccc3c(c2)OCO3)s1	30	28	48	u	74*	73*
C[C@@H]1CCCCO[C@@H](CN(C)C(=O)NC2CCCCC2)[C@H](C)CN([C@@H](C)CO)C(=O)c2cc(NC(=O)Nc3ccc(C(F)(F)F)cc3)ccc2O1	x	76*	x	9	1	x
CCCC(=O)NC1CCc2cc(OC)c(OC)c(OC)c2-c2ccc(OC)c(=O)cc21 (stereo not drawn)	-3	78*	11	24	-15	-10
COc1ccc(S(=O)(=O)Nc2ccc3c(c2)C(=O)N([C@@H](C)CO)C[C@@H](C)[C@H](CN(C)Cc2ccc(C(F)(F)F)cc2)OCCCC[C@H](C)O3)cc1	x	96*	x	19	3	x
Cc1cc(/C=N/NC(=O)c2ccncc2)c(C)n1-c1ccccc1	6	-14	-32	-35	-15	-16
Cc1ccc(OCC(=O)NNC(=S)NC(=O)C2CC2)c(C)c1	7	20	16	x	8	-137
CCOC(=O)[C@]12CCCC=C1N(Cc1cccc3ccccc13)C(=O)[C@H](CC(=O)N1CCOCC1)C2	x	-6	9	-5	-22	-7
SMILES	EBV LMP1 NFkB	PAX8 inh HTS	TROY signal inh	EWS-Fli inh	LGR2 antag	TWEAK Fn14 block
COCC#Cc1cnc2c(c1)C(=O)N([C@@H](C)CO)C[C@@H](C)[C@H](CN(C)C(=O)CCN1CCCCC1)O2	x	x	x	-11	9	x
C[C@@H]1CN([C@H](C)CO)C(=O)c2cc(NC(=O)c3ccncc3)ccc2O[C@@H](C)CCCCO[C@@H]1CN(C)S(=O)(=O)c1ccc(Cl)cc1	x	4	x	10	2	x
OC(COCC(F)(F)C(F)(F)C(F)(F)C(F)F)Cn1c2ccc(Cl)cc2c2cc(Cl)ccc21 (stereo not drawn)	-41	x	57*	x	x	64*
COc1ccc(NC(=O)c2ccccn2)cc1OC	3	-145	-73	x	18	-6
CN1C(=O)c2cc(NC(=O)c3cccc(F)c3)ccc2OC[C@H]2O[C@@H](CC(=O)NC3CCC3)CC[C@@H]21	x	x	x	-4	-8	x
CCC(=O)N1[C@H](C(=O)NC2CCC2)[C@@H](CO)[C@@H]2Cn3c(ccc(C4=CCCC4)c3=O)[C@@H]21	x	x	x	2	-9	x
Cc1cc(/C=c2/sc3nc4ccccc4n3c2=O)c(C)n1-c1ccccn1	56*	x	75*	x	x	83*
CC1Cc2nc(SCC(=O)Nc3ccc4c(c3)OCCO4)n(C)c(=O)c2S1 (stereo not drawn)	-8	x	71*	x	x	42
COc1ccc(CN(C)C[C@@H]2Oc3ccc(NS(=O)(=O)c4ccccc4)cc3C(=O)N([C@H](C)CO)C[C@H]2C)cc1	x	10	x	4	-15	x
S=C(NCc1ccccc1)Nc1cccc2cnccc12	20	21	42	x	12	77*
CCC(=O)N1[C@H](CO)[C@H](c2ccc(C#CC3CCCCC3)cc2)[C@@H]1CNC(C)C	x	x	x	7	-19	x
O=C(CSc1ccc(-c2ccccn2)nn1)c1ccc(F)cc1	7	-9	-11	-7	-8	82*
